Assay results published in the supplement of paper PMC6555819.

System: RXRa DBDmut IVT, anti-RXR (DBD mutation: RXRa K156A/R161A, NR concentration 90 nM)
Assay: PBM binding z-score (relative to random genomic background probes); higher = stronger binding; sequences stand for … in GC…GCGATTGACAGCGTAGAATGAAGG
Summary of the method: (§1)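 The probes on custom Agilent 4×180K protein-binding microarrays were double-stranded, with 34-nt variable regions bearing direct-repeat seeds, single-nucleotide variants, half-site ablations and random human genomic background sequences. Incubation lasted 1 h with ligand-free nuclear receptor dimers in PBS pH 7.4, 2% milk, 0.02% Triton X-100, 1 mM DTT, 0.2 mg/mL BSA and 0.4 mg/ml salmon testes DNA. Antibodies against each partner (one per run) detected bound dimers, and fluorescence scans were regression-normalized. Binding z-scores take the random background probes as reference.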

First: AGTCAAAGTTCGTCTAGGTAACGTAAGATATGCT
Second: CCTTACGGGTCACGAGTTTATAGCACGACGAGCG
The PBM binding z-score of the first is higher: 3.25 for the first, 2.39 for the second.

Compared with GCTATTAGTGGAAAGGGCAACCGAATGATTCTCG, CCAGACAGGTGAAAGGTAACTCGGTCTGGTACGC is lower in PBM binding z-score: 0.693 for the first, -0.242 for the second.

Compared with AGAACGAGGGCACGCTGAGTTGATAGCCGAGTAG, GCTAGCAGGCCATTTGGGTCACTCGATGACGGGC is lower in PBM binding z-score: 1.99 for the first, 0.253 for the second.

Going from CTCGAAAGGTCGTGCTCAAGTGAGTATACCAAAC to CCTCGGAGGACATAAGGTCAGAGCTGTCCGCTTT, the PBM binding z-score falls from 2.31 to 0.965.

First: GCTATTAGTTGAAAGGGGAACCGAATGATTCTCG
Second: ATCCAAAGGTCGAAGGTGAGTATACCCACCCGAA
The PBM binding z-score of the first is lower: 0.78 for the first, 0.893 for the second.

Going from ACTAGTTTGTCAGCTGAGGTCACACACAATTCGG to TCGAGTAGGTTAGTCGGGGCCTTCAGCCAACATA, the PBM binding z-score falls from 1.98 to 0.14.

Going from GCGACTGGGCCATCAGCAGGTTACCATAACTTAA to ACTAGTTGGTCAGCTGAGGTCATACACAATTCGG, the PBM binding z-score rises from -0.654 to 1.89.

Compared with CAGACTGGGGCATAAGGTTACCATAAGCCAGCCC, TCCTATAGGTAAAGGTGAAAGTCGAACGATATGA is higher in PBM binding z-score: 0.105 for the first, 0.809 for the second.

Going from GATACAGGGTCAGCTAGAGTCCAGAGTATGGAAA to ACACGGAGGACAAAGGTCAGAGCTACGCCAGTGA, the PBM binding z-score rises from 1.39 to 1.57.

System: RXRa homodimer (NR concentration 180 nM)
Assay: as above
Summary of the method: as §1

Going from CCTCGGAGGACAGAACGTCAGAGCTGTCCGCTTT to AGAACGAGGGCACGCTGAGTTGATAGCAGAGTAG, the PBM binding z-score rises from -1.12 to 1.36.

First: TCATATAGGTAAACAGGGGAAAGTCCGTAAGTTA
Second: GGAACGAGGGCAAGTTGTTAGCAGAGTTTGATGG
The PBM binding z-score of the first is higher: 0.978 for the first, 0.957 for the second.

Compared with ATATGTAGGTTAGCTGGGGTCATTCAGACTAGGC, ACTCGGAGGAGAAAGGTCAGAGCTACGCCAGTGA is lower in PBM binding z-score: 5.35 for the first, 4 for the second.

First: TGATTGAGGTTATAAGATCAGGGAACGTTGCAAA
Second: CGAACCAGGTCATCCAGGACAGTGAATACATTGA
The PBM binding z-score of the first is lower: 2.06 for the first, 3.95 for the second.

First: CGAACTAGGTCAGAACAGGAGAGTGAAGGATGAT
Second: CCTCGGATGACAACAGGAGGTCAGAGCTGCCAGA
The PBM binding z-score of the first is lower: 1.23 for the first, 2.01 for the second.

Compared with CCGACTGGGGCAAGGTTAACATAACGCACAGCCA, CTCGAAAGGTCTGTTGAGGTGAGTATACGGATAA is lower in PBM binding z-score: 1.38 for the first, 0.536 for the second.

First: TAGCGTAGGTCAGATCGGGCCAGTATACGCTATA
Second: CCTAGTTGGTCAGGGTCACACACGCTATAGGTAC
The PBM binding z-score of the first is lower: 1.83 for the first, 4.93 for the second.

First: ACTAGTTGGTCATCTGAGGTCACACACAATTCGG
Second: TCTTGTAGATCAAAGGGTAAGAAAGCCGAAGCCT
The PBM binding z-score of the first is higher: 4.26 for the first, 0.585 for the second.

First: ATCGAAAGTTCGAAGGTGAGTATACCCACCCGAA
Second: GCTATTAGTTGAAAGGGCAAGCGAATGATTCTCG
The PBM binding z-score of the first is higher: 2 for the first, 1.06 for the second.

First: TAGACTAGGTCATTGGGCCAGTATAGTACGCATC
Second: ATCGAAAGGTCGAGCTGAGTATAGAGAAAGGGAA
The PBM binding z-score of the first is lower: 2.44 for the first, 4.35 for the second.

Compared with CCTACTGGGCCAAAGGTCATGGATTCCAATGCTC, CAAACTAGGTCAAGGTCAAACTCGGTTTGTGCCA is lower in PBM binding z-score: 6.66 for the first, 5.73 for the second.

First: AGTCAAAGTTCGTCTAGGTAACGTAAGATATGCT
Second: CCTTACGGGTCACGAGTTTATAGCACGACGAGCG
The PBM binding z-score of the first is lower: 1.39 for the first, 5.78 for the second.

Compared with GCTATTAGTGGAAAGGGCAACCGAATGATTCTCG, CCAGACAGGTGAAAGGTAACTCGGTCTGGTACGC is higher in PBM binding z-score: 0.775 for the first, 2.27 for the second.

First: AGAACGAGGGCACGCTGAGTTGATAGCCGAGTAG
Second: GCTAGCAGGCCATTTGGGTCACTCGATGACGGGC
The PBM binding z-score of the first is higher: 1.39 for the first, 0.666 for the second.

Going from CTCGAAAGGTCGTGCTCAAGTGAGTATACCAAAC to CCTCGGAGGACATAAGGTCAGAGCTGTCCGCTTT, the PBM binding z-score falls from 4.62 to 2.31.

First: GCTATTAGTTGAAAGGGGAACCGAATGATTCTCG
Second: ATCCAAAGGTCGAAGGTGAGTATACCCACCCGAA
The PBM binding z-score of the first is lower: 0.144 for the first, 5.48 for the second.

First: ACTAGTTTGTCAGCTGAGGTCACACACAATTCGG
Second: TCGAGTAGGTTAGTCGGGGCCTTCAGCCAACATA
The PBM binding z-score of the first is higher: 4.13 for the first, -0.278 for the second.

Going from GCGACTGGGCCATCAGCAGGTTACCATAACTTAA to ACTAGTTGGTCAGCTGAGGTCATACACAATTCGG, the PBM binding z-score rises from -0.151 to 3.86.

First: CAGACTGGGGCATAAGGTTACCATAAGCCAGCCC
Second: TCCTATAGGTAAAGGTGAAAGTCGAACGATATGA
The PBM binding z-score of the first is lower: 1.6 for the first, 1.98 for the second.

First: GATACAGGGTCAGCTAGAGTCCAGAGTATGGAAA
Second: ACACGGAGGACAAAGGTCAGAGCTACGCCAGTGA
The PBM binding z-score of the first is lower: 4.32 for the first, 5.15 for the second.
